Only some compounds are listed: those with a hit (about 4.1% of all), similar ones and a draw of the others.
DAX1 inh-1 = DAX1 (NR0B1) inhibition, primary screen. actives 1.1% (n = 370,000). HEK293T StAR-luciferase reporter, SF-1/DAX-1 repression relief. inhibition, % at 6.8 µM;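 active means inhibition above the mean over all tested compounds plus 3 SD, cut at about 3.6% in these data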;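 further: higher inhibition means more luminescence from relief of DAX-1 repression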
hgDAF12 agonist = agonists of H. glycines DAF-12 nuclear receptor | activation, % at 6.8 µM | HEK293 GAL4-hgDAF12 UAS-luciferase reporter, agonist luminescence; normalized to butyrate control | actives 1.8% (n = 370,000);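 active means activation above a cutoff set at the mean of all screened compounds plus 3 SD, cut at about 10% in these data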
hcDAF12 agonist = H. contortus DAF-12 activation, primary screen; HEK293 hcDAF-12 lit1-tk-luc reporter, luminescence; 0% DMSO, 100% Δ7-dafachronic acid; activation, % at 6.8 µM; AID 652067; actives 1.4% (n = 370,000);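 active means activation above the mean of all tested compounds plus 3 SD, cut at about 5.5% in these data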
DAX1 inh-2 = inhibits human nuclear receptor DAX1; P51843; HEK293 Gal4-DAX1 luciferase reporter, luminescence; inhibition, % at 6.75 µM; actives 0.99% (n = 340,000); AID 504766;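 active means inhibition above the mean over all tested compounds plus 3 SD, cut at about 4.2% in these data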;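 further: inhibition shows as a rise in luminescence from relieved DAX1 repression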
ssDAF12 agonist = S. stercoralis DAF-12 activation, primary screen. HEK293 ssDAF-12/GRIP1 lit1-tk-luc reporter, luminescence; % of 3 µM dafachronic acid response. activation, % at 6.8 µM. actives 1% (n = 370,000). AID 652126;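 active means activation above the mean over all tested compounds plus 3 SD, cut at about 0.9% in these data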
hgDAF12 ag = hgDAF-12 agonism, confirmation assay; HEK293 GAL4-hgDAF12 luciferase reporter, agonist mode; percent of butyrate response; activation, % at 6.8 µM; shares compounds with hgDAF12 agonist; actives 80% (n = 3,300);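 active means mean activation over triplicate wells above the hit cutoff derived from the earlier primary screen, cut at about 11% in these data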
LXR ag 2 = activates human LXR-beta, counter-screen for DAF-12 agonists; activation, % at 6.8 µM; shares compounds with hgDAF12 agonist; AID 743051; 3,300 tested, under 10 active; HEK293 Gal4-LXR luciferase reporter, 24 h;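 active means mean activation of the triplicate above a set limit carried over from the primary screen, none filed active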
Target sequence (P55055 whole entry, looked up, the tested form may be a part): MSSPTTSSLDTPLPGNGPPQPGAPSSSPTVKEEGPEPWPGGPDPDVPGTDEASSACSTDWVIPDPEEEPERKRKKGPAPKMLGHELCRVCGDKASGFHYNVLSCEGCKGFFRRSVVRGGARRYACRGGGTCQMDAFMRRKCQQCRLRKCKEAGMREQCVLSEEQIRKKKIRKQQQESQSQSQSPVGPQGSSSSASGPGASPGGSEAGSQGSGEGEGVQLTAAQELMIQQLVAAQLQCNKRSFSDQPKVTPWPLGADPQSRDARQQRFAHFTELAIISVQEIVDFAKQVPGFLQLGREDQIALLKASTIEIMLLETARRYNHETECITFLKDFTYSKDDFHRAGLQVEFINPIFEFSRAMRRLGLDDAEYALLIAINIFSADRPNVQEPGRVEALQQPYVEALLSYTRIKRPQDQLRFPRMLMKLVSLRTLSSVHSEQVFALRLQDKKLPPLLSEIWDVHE
Each line names hits and unclear results; the compound was inactive in the other large screens (follow-up assays come after a bar, where shown).

COc1cccc(-c2nnc(-c3ccc(C)o3)o2)c1	DAX1 inh-1 4.1, hgDAF12 agonist 14.1 | hgDAF12 ag 18.6 | LXR ag 2 inactive
O=C(NCC1CC1)c1ccc2c3n(nc2c1)-c1ccccc1CO3	hgDAF12 agonist 14.1 | hgDAF12 ag 17.2 | LXR ag 2 inactive
N/C(=N\OC(=O)c1ccc2ccccc2c1)c1ccccn1	none
Cc1ccc(/C=C/c2nnc(-c3cccs3)o2)cc1	DAX1 inh-1 4.4, hgDAF12 agonist 15.5 | hgDAF12 ag 16.4 | LXR ag 2 inactive
Cc1ccc2[nH]c(=O)c(NC(N)=S)nc2c1	none
COc1ccc(CC(=O)N/N=C/C=C/c2ccc3c(c2)OCO3)cc1OC	none (no result: DAX1 inh-2)
O=C1[C@@H]2CSCCS(=O)(=O)N2C(=O)N1C1CCCCC1	none (no result: DAX1 inh-2)
O=C(Nc1ccc2c(c1)CCC2)c1cnc(Cl)c(Cl)c1	hgDAF12 agonist 14.8, ssDAF12 agonist 1.1 | hgDAF12 ag 19.1 | LXR ag 2 inactive
N#Cc1ccc(NC(=O)CSc2n[nH]c(=O)n2C2CC2)cc1	none
O=C(/C=C/c1ccc2c(c1)OCO2)Nc1ccc(Cl)cn1	DAX1 inh-1 4.3, hgDAF12 agonist 14.7 | hgDAF12 ag 13.2 | LXR ag 2 inactive
Cc1cccc2c1-c1sc(C(=O)Nc3nccs3)cc1CO2	hgDAF12 agonist 19 | hgDAF12 ag 14 | LXR ag 2 inactive
Cc1cc(NC(=O)CSCC(=O)OCC(=O)c2ccc(Br)cc2)no1	none
O=Cc1c(OCc2ccccc2)ccc2ccccc12	hgDAF12 agonist 14.3, ssDAF12 agonist 0.9 | hgDAF12 ag inactive | LXR ag 2 inactive
O=C(Nc1ccc(CN2CCOCC2)cc1)c1cccc(F)c1	hgDAF12 agonist 15 | hgDAF12 ag 14 | LXR ag 2 inactive
O=C(NC1CCCCN(Cc2cccc(C(F)(F)F)c2)C1=O)C1C2CC3CC(C2)CC1C3 (stereo not drawn)	none (no result: DAX1 inh-2)
N#Cc1ccc(C(=O)Nc2nc3ccccc3[nH]2)cc1	hgDAF12 agonist 16.0 | hgDAF12 ag 11.3 | LXR ag 2 inactive
CC(C)N1CCC(=NNC(=O)c2ccccc2[N+](=O)[O-])CC1	none
O=C(Nc1cccc([N+](=O)[O-])c1)c1ccc(-c2ccccc2)cc1	none
CCOC(=O)c1cnc(-c2ccccc2)nc1N	DAX1 inh-1 4.5, hgDAF12 agonist 14.3 | hgDAF12 ag 15.7 | LXR ag 2 inactive
CCOc1ccc(/C=N/N(C)c2ccccc2)cc1OC	hgDAF12 agonist 14.1 | hgDAF12 ag 16.1 | LXR ag 2 inactive
N#CCC[C@@H]1CC[C@]2(CCCN(C(=O)C3CCCCC3)C2)O1	none (no result: DAX1 inh-2)
Cc1ccc(-c2nnc(CCC(=O)NCC3C4CC5CC(C4)CC3C5)o2)s1 (stereo not drawn)	hgDAF12 agonist 14 | hgDAF12 ag inactive | LXR ag 2 inactive
CN1C(=O)C(c2cn(C)c3ccccc23)(c2cn(C)c3ccccc23)c2cc(F)ccc21	hgDAF12 agonist 13.5, ssDAF12 agonist 2.4 (no result: DAX1 inh-2) | hgDAF12 ag inactive | LXR ag 2 inactive
CCn1ncc(C(=O)Nc2cccc(Cl)c2)c1C	hgDAF12 agonist 18, ssDAF12 agonist 0.9 | hgDAF12 ag 12 | LXR ag 2 inactive
CCCn1c(C)cs/c1=N\C(=S)Nc1ccccc1	none
Fc1ccc(/C=C/c2nnc(-c3cccs3)o2)cc1	DAX1 inh-1 3.7, hgDAF12 agonist 15.3 | hgDAF12 ag 12.0 | LXR ag 2 inactive
O=C(NCc1cccs1)C1CCCN(S(=O)(=O)c2ccccc2)C1 (stereo not drawn)	none (no result: DAX1 inh-2)
Cc1ccc(C(=O)/C=C/c2ccc3c(c2)OCCO3)c(O)c1	hgDAF12 agonist 13.9 | hgDAF12 ag inactive | LXR ag 2 inactive
CO/C(N)=C(\C#N)N=Cc1ccccc1Cl	hgDAF12 agonist 13.9 | hgDAF12 ag inactive | LXR ag 2 inactive
COc1ncnc2c1ncn2CCCN1CCN(c2ccccn2)CC1	none

High-throughput results: PubChem, The Scripps Research Institute Molecular Screening Center
